Source: PubChem
The list is not random: actives were taken first. Their share in the collection is about 2.5%.
Pol kappa inh-1 = inhibitors of human DNA polymerase kappa; Q9UBT6; purified Pol kappa, fluorescent DNA synthesis assay, 10 min; Potency, µM (doses to about 107 µM), without a hit: at the top dose activity, negative = inhibition, usual class: inhibitors; 400,000 tested, 0.53% active; also: potency is read from the fitted curve at half-maximal effect; % is scaled to controls: 0 for no effect and ±100 for the full control effect
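Inhibition of 10 nM Pol kappa is measured by a fluorescent read-out at 0 and 10 min following addition of 50 nM substrate (final), with a 15-min room-temperature compound preincubation.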
WRN helicase inh = blocks human WRN helicase | Q14191 | WRN helicase unwinding, fluorescent forked duplex, kinetic | Potency, µM (series often up to 114 µM), for the others: top-dose activity change, negative = inhibition, actives largely listed as inhibitors | 360,000 tested, 0.46% active | AID 651768; also: potency is read from the fitted curve at half-maximal effect; % is scaled to controls: 0 for no effect and ±100 for the full control effect; nearly all actives have a fitted effect of over 55% in size
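Fluorescence dequenching readout, ex 525 nm/em 598 nm, kinetic mode: forked duplex DNA (100 nM final) with adjacent fluorophore and quencher unwound by WRN (20 nM final) with 2 mM ATP. Compound preincubation 15 min, room temperature.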
L3MBTL1 block = blocks human L3MBTL1. AlphaScreen L3MBTL1–H3K9me1 peptide binding. Q9Y468. AID 485360. Potency, µM (top dose mostly 57.1 µM), without a hit: at the top dose activity, negative = inhibition, most hits filed as inhibitors. 230,000 tested, 0.66% active; also: potency is read from the fitted curve at half-maximal effect; % is scaled to controls: 0 for no effect and ±100 for the full control effect; nearly all actives have a fitted effect of over 60% in size
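Displacement of a biotinylated histone H3(1-15) peptide monomethylated at Lys9 (75 nM) from L3MBTL1 (50 nM) was measured by AlphaScreen after a 30 min room-temperature compound incubation; cefsulodin titration served as intraplate control.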
Pol eta inh-1 = DNA polymerase eta (human) inhibition. recombinant Pol eta, fluorescent DNA replication assay. Potency, µM (top dose mostly 114 µM), for the others: top-dose activity change, negative = inhibition, actives largely listed as inhibitors. 390,000 tested, 1.2% active; also: potency is read from the fitted curve at half-maximal effect; % is scaled to controls: 0 for no effect and ±100 for the full control effect
Target sequence (Q9Y253 whole entry, looked up): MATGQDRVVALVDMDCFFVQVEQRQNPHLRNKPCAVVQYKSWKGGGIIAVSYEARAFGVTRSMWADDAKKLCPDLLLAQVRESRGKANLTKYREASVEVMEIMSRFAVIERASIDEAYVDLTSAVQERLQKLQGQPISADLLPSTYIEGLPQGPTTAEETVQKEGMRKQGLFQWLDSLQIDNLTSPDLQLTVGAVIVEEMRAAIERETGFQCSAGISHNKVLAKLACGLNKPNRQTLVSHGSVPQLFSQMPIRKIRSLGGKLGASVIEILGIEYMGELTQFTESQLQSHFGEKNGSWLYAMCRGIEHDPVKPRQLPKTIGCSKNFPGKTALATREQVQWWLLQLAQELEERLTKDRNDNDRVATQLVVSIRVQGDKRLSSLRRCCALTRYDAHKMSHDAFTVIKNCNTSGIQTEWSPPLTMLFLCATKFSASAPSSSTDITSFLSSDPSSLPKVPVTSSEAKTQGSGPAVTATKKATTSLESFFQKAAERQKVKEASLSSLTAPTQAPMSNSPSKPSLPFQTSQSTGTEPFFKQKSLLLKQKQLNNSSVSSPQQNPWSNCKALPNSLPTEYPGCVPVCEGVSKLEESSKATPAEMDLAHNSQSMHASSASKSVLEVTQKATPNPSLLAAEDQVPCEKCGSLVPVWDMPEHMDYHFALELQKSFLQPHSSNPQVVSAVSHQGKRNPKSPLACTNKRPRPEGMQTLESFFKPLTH
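Pol eta (10 nM) was preincubated with compounds for 15 min at room temperature, after which fluorescent replication substrate (50 nM final) was added to start the reaction. Fluorescence was read kinetically at 0 and 10 min.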
POLB inh = inhibitors of human DNA polymerase beta. Pol beta primer extension/strand displacement, fluorescence kinetic. Potency, µM (series often up to 114 µM), for inactives: top-dose activity change, negative = inhibition, most hits filed as inhibitors. 340,000 tested, 1.3% active; also: potency is read from the fitted curve at half-maximal effect; % is scaled to controls: 0 for no effect and ±100 for the full control effect
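Reaction started by 50 nM substrate onto compound-treated Pol beta (10 nM, 15 min preincubation, room temperature); plates read at 0 min and 10 min. Normalized concentration-effect data fitted by four-parameter Hill equation.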
POLI inh = DNA polymerase iota (human) inhibition; AID 588590; Pol iota fluorescent replication assay, 10 min; Q9UNA4; Potency, µM (top dose mostly 115 µM), for inactives: at the highest dose activity, negative = inhibition, actives largely listed as inhibitors; 390,000 tested, 1% active; also: potency is read from the fitted curve at half-maximal effect
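Fluorescent replication assay read twice, at 0 min and 10 min after adding 50 nM (final) substrate. Enzyme (10 nM) and compounds were first incubated 15 min at room temperature; enzyme-free buffer wells were negative controls.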
BAZ2B confirm = inhibits human BAZ2B bromodomain, hit validation. Potency, µM, most hits filed as inhibitors. shares compounds with Pol kappa inh-1. 25 tested, 100% active. AlphaScreen BAZ2B / biotin-H3K14Ac peptide displacement. AID 588809; calls by dose curve
BAZ2B bead ctr = AlphaScreen signal interference, BAZ2B hit counter-screen. 25 tested, under 10 active. Potency, µM (series often up to 57.1 µM), inactives show at the highest dose activity change, negative = inhibition, most hits filed as inhibitors. shares compounds with Pol kappa inh-1. AlphaScreen biotin-His6 peptide bead counterscreen, signal decrease;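 active = clear concentration-dependent signal drop in the bead assay lacking the target, so a primary-screen artifact; inconclusive = weak, partial or single-dose response; inactive = no response, so a real primary hit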
PGK validate = TbPGK inhibition, hit validation; shares compounds with Pol kappa inh-1; TbPGK coupled GAPDH assay, Kinase-Glo luminescence; Potency, µM (top dose mostly 57.5 µM), inactives show at the highest dose activity change, negative = inhibition, most hits filed as inhibitors; 500 tested, 79% active; also: potency is read from the fitted curve at half-maximal effect; % is scaled to controls: 0 for no effect and ±100 for the full control effect; nearly all actives have a fitted effect of over 65% in size
Pol iota confirm = Inhibitors of human DNA polymerase iota, confirmation. 1,500 tested, 77% active. Pol iota primer extension, TAMRA/BHQ fluorescence. shares compounds with Pol kappa inh-1. Potency, µM, most hits filed as inhibitors; also: potency is read from the fitted curve at half-maximal effect
Pol kappa inh-2 = Pol kappa (human) inhibition, cherry-pick confirmation; shares compounds with Pol eta inh-1; purified Pol-kappa, fluorescent strand-displacement substrate; Potency, µM, hits mostly inhibitors; 920 tested, 76% active; AID 720501; also: potency is read from the fitted curve at half-maximal effect
Pol eta inh-2 = confirmation of human DNA polymerase eta inhibitors; shares compounds with Pol eta inh-1; Pol eta primer extension, TAMRA/BHQ fluorescence, 10 min; Potency, µM, hits mostly inhibitors; 2,600 tested, 64% active; AID 720502; also: potency is read from the fitted curve at half-maximal effect
Active calls of the source: *; u = inconclusive; x = not tested or not shown; [ ] = dose if it differs, or a comment. Unless noted, calls follow the shape of the dose curve; as a rule, active = well fitted curve in the direction sought with a large enough effect; inconclusive = small, poorly fitted or top-dose-only effect, or another doubt; inactive = no such curve, though single readings can be large; an effect the other way counts as inactive or inconclusive.

SMILES	Pol kappa inh-1	WRN helicase inh	L3MBTL1 block	Pol eta inh-1	POLB inh	POLI inh	Pol iota confirm	Pol kappa inh-2	Pol eta inh-2	others
CNc1ccc2nc3ccccc3[n+](C)c2c1	20µM*	3µM*	x	50µM*	28µM*	35µM*	75*	19*	67*
CCC1C(C)=NN=C(c2ccc(OC)c(OC)c2)c2cc(OC)c(OC)cc21 (stereo not drawn)	8%[19.4 µM]	x	x	x	x	x	x	x	x
Cc1ccc(/C=C2\C(=O)NC(=S)N(c3cccc(F)c3)C2=O)o1	32µM*	50µM*	u	7.1µM*	-3%	u	34*	x	17*
C/C(=N\N1CCN(C)CC1)c1c(O)[nH]c(=O)[nH]c1=O	0%	8%	-4%	-10%	6%	-1%	x	x	x
N/C(=N/[N+](=O)[O-])N1CCN(C(=O)Oc2ccc([N+](=O)[O-])cc2)CC1	-5%	2%	x	-10%	105%	u	x	x	x
C=C(C)C(=O)Nc1cccc(C2=NOC3(C2)C[C@@H](C(N)=O)N(C(=O)/C=C/CC)C3)c1 (stereo partly drawn)	28µM*	u	x	7.9µM*	3.5µM*	16µM*	u	19*	19*	BAZ2B confirm=10*;BAZ2B bead ctr=-7%;PGK validate=u
COC(=O)C1=C(c2cc3ccccc3s2)C[C@@H]2CC[C@H]1N2C(=O)N1CCCCC1	-12%	-6%	x	-12%	x	-27%	x	x	x
C[n+]1c2ccccc2nc2ccc(NCCO)cc21	45µM*	4.7µM*	x	40µM*	28µM*	u	75*	42*	67*
C[C@H](N)CN1CCc2ccc(Br)cc21	-18%[60.1 µM]	6%	x	-4%[57.1 µM]	18%[57.1 µM]	4%[58.9 µM]	x	x	x
CN1C(=O)C(=Cc2ccc(Sc3ccccc3)o2)C(=O)N(C)C1=S	u	u	x	45µM*	x	u	u	17*	38*
CN1CCN(c2ccc(/C=C3\C(=O)NC(=S)N(c4cccc(Br)c4)C3=O)o2)CC1	-17%	u	-20%	u	-5%	u	x	x	x
Cc1ccc(C(=O)Nc2ccc(S(=O)(=O)N3CCC(c4nc5ccccc5s4)CC3)cc2)cc1	-18%	x	x	-5%	-16%	23%	x	x	x
COc1cc2cc(C(=O)N3CC(COS(C)(=O)=O)c4ccc(O)cc43)[nH]c2c(OC)c1OC (stereo not drawn)	10µM*	-34%	x	3.2µM*	x	1.8µM*	4.7*	3*	6.7*
CCOc1ccc2nc(NC(=O)c3cccn(Cc4ccccc4)c3=O)sc2c1	-5%[60.1 µM]	x	x	-15%	0%	12%	x	x	x
C=C(C)C(=O)Nc1cccc(C2=NOC3(C2)C[C@H](C(N)=O)N(C(=O)COc2ccc(Cl)cc2)C3)c1 (stereo partly drawn)	18µM*	u	x	7.9µM*	4.5µM*	45µM*	17*	x	8.5*	BAZ2B confirm=5.6*;BAZ2B bead ctr=-18%
O=C1NC(=O)C(=Cc2ccco2)C(=O)N1	40µM*	u	x	8.9µM*	x	u	67*	21*	30*	PGK validate=3.7µM*
COC(=O)C1=C(c2cccc(C#N)c2)C[C@@H]2CC[C@H]1N2C(=O)NCCCOC(C)C	-30%	4%	1%	-12%	x	13%	x	x	x
CCCCC/C=C\C/C=C\C/C=C\C/C=C\CCCC(=O)Nc1ccc(O)cc1	-21%[19.4 µM]	x	x	x	-7%	x	x	x	x
Cc1nc(NC(=O)c2ccccc2)sc1-c1csc(Nc2ccc(C(=O)O)cc2)n1	-26%	-9%[11.6 µM]	x	18µM*	16%	u	42*	38*	43*	BAZ2B confirm=28*;BAZ2B bead ctr=-17%
CC(=O)CC(c1ccccc1)c1c(O)c2ccccc2oc1=O (stereo not drawn)	-7%	6%	-1%	4%	1%	u	x	x	x
CC(OC(=O)COc1ccc(Nc2ccccc2)cc1)C(=O)N(C)c1ccccc1 (stereo not drawn)	-20%	-14%	u	-11%	x	7%	x	x	x
CCOc1ccc(N2C(=O)NC(=O)/C(=C\c3ccc(N4CCCCC4)o3)C2=O)cc1	-5%	3%	8%	-21%	4%[57.1 µM]	31%	x	x	x
C=CCn1c(CSc2ccccc2[N+](=O)[O-])n[nH]c1=S	50µM*	40µM*	x	13µM*	10µM*	8.9µM*	53*	x	24*
Cc1ccc2c(C)c3ccc4ccccc4c3c[n+]2c1	40µM*	21%[11.6 µM]	x	u	x	79µM*	27*	4.7*	x
O=c1c2ccccc2nc(-c2ccco2)n1-c1ccccc1	-9%	3%	-11%	-20%	13%	8%	x	x	x
SMILES	Pol kappa inh-1	WRN helicase inh	L3MBTL1 block	Pol eta inh-1	POLB inh	POLI inh	Pol iota confirm	Pol kappa inh-2	Pol eta inh-2	others
Cn1c(O)c(/C=N/NC(=O)c2ccncc2)c(=O)[nH]c1=S	5%	-32%	8%	-27%	-3%	10%	x	x	x
O=C1NC(=O)N(c2ccc(Cl)cc2)C(=O)/C1=C\c1ccc(Sc2nc3ccccc3[nH]2)o1	20µM*	25µM*	u	18µM*	22µM*	u	38*	15*	27*
C=C(C)C(=O)Nc1cccc(C2=NOC3(C2)C[C@@H](C(N)=O)N(C(=O)C2(C)CC2)C3)c1 (stereo partly drawn)	45µM*	u	x	3.2µM*	1.1µM*	50µM*	u	x	9.5*	BAZ2B confirm=1.3*;BAZ2B bead ctr=u;PGK validate=u
O=C(O)c1cn(Cc2ccccc2)nc1-c1ccccc1	5%	-2%[57.1 µM]	4%	-14%	0%	24%	x	x	x
CCN1C(=O)/C(=C/c2ccc3c(c2)CCN3CCCCl)C(=O)NC1=S	45µM*	-32%[11.6 µM]	u	13µM*	28µM*	14µM*	67*	x	43*
CCOP(=O)(OCC)C(O)c1ccccc1 (stereo not drawn)	-7%	1%	7%	-5%	u	12%	x	x	x
CN1CC[C@@]2(C)c3cc(O)ccc3N(C)[C@@H]12	-4%	39%	x	u	x	10µM*	60*	x	u
